# Laboratory results as given in PubChem BioAssay AID662 (National Center for Advancing Translational Sciences (NCATS), 2007).
# About 1,800 (2.5%) of roughly 71,000 compounds were called active. About 26% were inconclusive and are not listed. Calls come from the whole dose curve; as a rule, active = well fitted activation curve with a large enough effect in the signal ratio, with a control signal flat (not every such curve was filed as active); inconclusive = small, poorly fitted or top-dose-only effect, or effect the other way, or a change in a side signal; inactive = flat fitted curve, though single readings scatter; the % refers to the signal ratio. What follows is part of a selection rich in actives, with near analogues and random picks from the rest.
# Assay: Cell signaling CRE-BLA (Fsk stim); for activity change, negative = inhibition: % of control where 0% means no effect
# Settings: CHO CRE-bla reporter (cAMP response element driving beta-lactamase), forskolin EC10, beta-lactamase ratio; series mostly up to 38.2 µM; activity change, negative = inhibition: at the top concentration
# Procedure, shortened: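 Using CellSensor CRE-bla CHO cells in Opti-MEM with 0.5% dialyzed FBS, compounds were titrated with EC10 NKH 477 for 3 h at 37 °C. CCF4 ratio (460/530 nm) gave %Activity; AC50 derived.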
# Potency is the fitted concentration of half-maximal effect.
Compound,"activity change, negative = inhibition",Potency
CCCC[C@@H]1C[C@H]1C(NC(=O)c1ccc(-c2ccccc2)cc1)c1ccc(-c2ccccc2)cc1 (some centres undefined),2.34% (inactive),
CCOc1cc2[nH]c(=S)n(CCCN3CCCC3=O)c(=O)c2cc1OCC,0.0831% (inactive),
Cc1cc(NC(=O)CN2CCCCC2C)nc2c1c(=O)oc1ccccc12 (centres undefined),15.3% (inactive),
CCOc1ccccc1/C=c1\sc2nc(-c3ccco3)nn2c1=O,-11.2% (inactive),
C/C=C1\C(=O)C[C@@H]2[C@@H]3CCC4=CC(=O)CC[C@@]4(C)[C@H]3CC[C@@]12C,11.9% (inactive),
CCOC(=O)N1CCN(C(=O)C2CCN(c3ncnc4c3sc3cccc(F)c34)CC2)CC1,5.74% (inactive),
CCn1c(SCC(=O)Nc2cc(C)c(Cl)cc2OC)nnc1-c1ccco1,,12.6 µM (active)
COCC(C)n1c(SCc2ccc(C(=O)OC)o2)nc2ccccc2c1=O (centres undefined),,10 µM (active)
CCOC(=O)Nc1ccccc1N1C(=O)c2ccccc2C1=O,4.56% (inactive),
O=C1C(C=NCC2CCCO2)=C(O)c2ccccc21 (centres undefined),12.5% [at 7.6 µM] (inactive),
CC(=O)CC(C)C,-1.03% (inactive),
O=C(O)CCC(=O)NCc1ccc2[nH]c3c(c2c1)CCCC3,-4.41% (inactive),
CCOCC(=O)Nc1sc2c(c1C(=O)OCC)CCCC2,,10 µM (active)
Cc1ccc(N2C(=O)CC(NCc3ccc4c(c3)OCO4)C2=O)cc1Cl (centres undefined),-2.37% (inactive),
Cc1cc(C)c2c(n1)nn1c(-n3ccnc3)cc(C)nc21,,6.31 µM (active)
CC(=O)N1CC2(C)CN(C(C)=O)CC(C)(C1)C2=O,0.353% (inactive),
CC(=O)Nc1ccc(S(=O)(=O)Nc2ccc(N3CCOCC3)c(F)c2)cc1,-0.86% (inactive),
COc1ccc(S(=O)(=O)N2CCC(C(=O)N3CCOCC3)CC2)cc1OC,0.418% (inactive),
CC1CCN(c2nc3c(c(=O)[nH]c(=O)n3C)n2CCCc2ccccc2)CC1,9.3% (inactive),
CC(=O)Nc1nc(C)c(Cc2ccccc2)c(=O)[nH]1,6.88% (inactive),
C#CCNc1nc(C(C)C)nc2c1nnn2Cc1ccccc1F,,10 µM (active)
Cn1c(NC(=O)c2ccc3c(c2)OCO3)cc(=O)n(C)c1=O,-10.7% (inactive),

Compound,"activity change, negative = inhibition",Potency
C[C@@H](Nc1nc(-c2ccccc2)nc2c1oc1ccccc12)C(=O)O,3.05% (inactive),
CCc1nc(N2CCN(c3nc(C)cc(C)n3)CC2)c2oc3ccccc3c2n1,-1.26% (inactive),
CCCCCCN(C(=O)CCCCCN1C(=O)NC(c2ccc(C(F)(F)F)cc2)C(C(=O)OCc2ccccc2)=C1C)C(C(=O)NCCCC)c1ccc(OCC(=O)OC)c(C(=O)OC)c1 (centres undefined),19% (inactive),
Cc1cnc(CNc2nc(-c3cccnc3)nc3ccccc23)cn1,,12.6 µM (active)
C=CCNC(=O)C1CC=CCC1C(=O)O (centres undefined),2.51% (inactive),
C[N+](C)(CCCCCC[N+](C)(C)CCCN1C(=O)c2cccc3cccc(c23)C1=O)CCCN1C(=O)c2cccc3cccc(c23)C1=O,2.5% (inactive),
COc1ccc(CNc2ncnc3ccc(-c4cccnc4)cc23)c(OC)c1,,1 µM (active)
CCNC(=S)NCC,2.82% (inactive),
CCc1c(C)nc2cc(-c3cccs3)[nH]n2c1=O,8.85% (inactive),
Cc1ccc2oc(=O)ccc2c1,-1.67% (inactive),
CC(C)(C)[Si](OCC[C@@H]1C[C@@]1(C)[C@@H](NP(=O)(c1ccccc1)c1ccccc1)c1ccccc1)(c1ccccc1)c1ccccc1,19% (inactive),
CSc1nnc2c(n1)OC(c1cn(C)c3ccccc13)N(C(C)=O)c1ccccc1-2 (centres undefined),2.27% [at 7.6 µM] (inactive),
CCOC(=O)C(CCOc1cccc(CC)c1)C(=O)OCC,-0.602% (inactive),
COc1cc(-c2nc(-c3ccncc3)no2)cc(OC)c1OC,28% (inactive),
Cc1cc(C)cc(N)c1,-7.14% (inactive),
COCc1cc(C)nc(Nc2cc(C)ccc2C)c1C#N,12.3% (inactive),
N[C@@H](C(=O)O)c1ccc(P(=O)(O)O)cc1,3.09% (inactive),
CCOC(=O)c1cc(-c2nnc(-c3cc(OC)c(OC)c(OC)c3)o2)c(C)nc1C,13.5% (inactive),
Cc1nc2cnc(N3CCN(C)CC3)nc2n(C[C@H]2CCCO2)c1=O,5.46% (inactive),
CCCOc1ccc(C2c3c(oc4cc(C)c(C)cc4c3=O)C(=O)N2CCCN2CCOCC2)cc1 (centres undefined),6.61% (inactive),
CCSC1(SCC)N=C(N)C2(C#N)C(c3ccccc3)NC(C)=CC12C#N (centres undefined),-14.9% (inactive),
Cc1nc2cnc(N3CCN(C)CC3)nc2n(CCC#N)c1=O,14.5% (inactive),

Compound,"activity change, negative = inhibition",Potency
COc1cccc(-c2nn(C)c3sc(C(=O)N4CCN(c5ccccc5)CC4)cc23)c1,,2.51 µM (active)
CCn1cc(C(=O)N2CCN(Cc3ccc4c(c3)OCO4)CC2)c2cc(OC)c(OC)cc2c1=O,,7.94 µM (active)
COc1ccc(C(=O)NCc2cn3ccccc3n2)cc1,-8.76% (inactive),
O=C(Nc1ccccc1N1CCCCC1)c1ccc2nccnc2c1,,10 µM (active)
CCSc1nc(C)nc2c1oc1ccccc12,,12.6 µM (active)
COC(=O)c1ccc(S(=O)(=O)c2ccc(C(=O)OC)s2)s1,-1.96% (inactive),
C=C(C)C1CC=C(C)C(O)C1 (centres undefined),-2.45% (inactive),
CC(=O)c1ccc(Oc2cc(C)nc(-n3nc(C)cc3C)n2)cc1,,7.94 µM (active)
COc1ccc(NC(=O)CSc2nnc(-c3cccs3)n2Cc2ccco2)cc1OC,5.96% (inactive),
Cc1c(C)c2c(c(C)c1O)CC[C@@](C)(CN1CCN(c3cc(N4CCCC4)nc(N4CCCC4)n3)CC1)O2,-4.36% (inactive),
COc1ccccc1NC(=O)CSc1nnc(-c2ccoc2C)n1CCc1ccccc1,-0.23% (inactive),
Cc1cc(C(=O)O)ccc1[N+](=O)[O-],-16.5% (inactive),
Cc1ccc(NC(=O)CSc2nnc(-c3cnccn3)n2Cc2ccco2)cc1C,12.3% (inactive),
COc1ccc(-n2nnc3c(=O)n(CC(=O)N4CCC(Cc5ccccc5)CC4)cnc32)cc1,-7.64% (inactive),
O=S(=O)(NCC1CCCO1)c1ccc2ccccc2c1 (centres undefined),0.294% (inactive),
Cc1c(NC(=O)Nc2ccccc2Cl)sc(=S)n1C,9.49% (inactive),
COC(=O)C1=C(C)N(C)C(C)=C(C(=O)OC)C1c1cccc(Br)c1,2.2% (inactive),
CCOC(=O)CNC(=O)c1nn(-c2cccc(OC)c2)c(=O)c2ccccc12,14.6% (inactive),
c1ccc2c(Nc3ccncc3)nc(-c3ccc4c(c3)OCO4)nc2c1,,12.6 µM (active)
COc1ccc(N)c(C)c1,-2.22% (inactive),
COc1ccc(-n2c(C)nc3c(cnn3-c3ccccc3)c2=O)cc1,26.1% (inactive),
CCCCNc1nc(C)nc2c1nc(-c1ccccc1)n2CCCCN(CC)CC,6.32% (inactive),

Compound,"activity change, negative = inhibition",Potency
CC(=O)NC(C)(C)C1CC=C(C)/C(=N\O)C1 (centres undefined),-6.01% (inactive),
CCCOc1ccccc1C1CC(=O)Nc2cc3c(cc21)OCO3 (centres undefined),,10 µM (active)
COCCOC(=O)C1=C(C)NC(=O)NC1c1ccc(Cl)cc1 (centres undefined),-2.61% (inactive),
CCc1nc(Nc2ccc3nccnc3c2)c2oc3ccccc3c2n1,,0.794 µM (active)
COc1ccccc1Nc1ncnc2c1oc1ccccc12,31.9% (inactive),
Cc1nc(N2CCCC2C(=O)O)c2oc3ccccc3c2n1 (centres undefined),14.5% (inactive),
Cc1ccc2nc(-c3ccccc3)cc(C(=O)O)c2c1,-5.73% (inactive),
O=C(O)CCSc1nnc(-c2ccccc2)n1-c1ccccc1,13.7% [at 7.6 µM] (inactive),
Cc1cc(N=CC2=C(O)CCCC2=O)no1,-1.94% (inactive),
COc1cccc(Cn2c(=O)c(C)nc3cnc(Oc4ccccc4)nc32)c1,,10 µM (active)
CCN(CC)CCN1C(=O)C(=O)/C(=C(/O)c2ccccc2)C1c1ccccc1F (centres undefined),3.78% (inactive),
C/C(=C\C(=O)c1cccnc1)Nc1ccc(C)c(C)c1,13.6% (inactive),
COc1cccc(Cn2c(=O)c(-c3ccccc3)nc3cnc(OC)nc32)c1,,10 µM (active)
O=C(CC1CCCCC1)Nc1c2c(nn1-c1ccc(F)cc1)CS(=O)(=O)C2,-0.0676% (inactive),
Fc1ccc(Br)cc1/C=N/n1cnnc1,-0.497% (inactive),
Cn1c(CNC(=O)C(C)(C)C)nc2ccccc21,4.87% (inactive),
C#CCCCCCCCCCCCCCCCC(=O)O,-5.11% (inactive),
Cc1cc(/C=N/n2cnnc2)c(C)n1-c1ccc2ncccc2c1,,0.0631 µM (active)
Cn1c(=O)c2c(nc(CN3CCOCC3)n2Cc2ccccc2)n(C)c1=O,2.87% (inactive),
Cn1nc(-c2ccc(N3CCOCC3)c(NC(=O)c3ccccc3)c2)c2ccccc2c1=O,,7.94 µM (active)
CCOC(=O)c1cnc2sccn2c1=O,-5.25% (inactive),
c1cncc(CNc2ccnc(-c3ccc4c(c3)OCO4)n2)c1,-27% (inactive),

Compound,"activity change, negative = inhibition",Potency
Cc1cccc(NC(=O)COc2ccc(Br)cc2C)n1,7.56% (inactive),
CC(=O)c1cccc(NC(=O)c2ccncc2)c1,-3.63% (inactive),
NS(=O)(=O)c1ccc(NS(=O)(=O)/C=C/c2ccccc2)cc1,-1.2% (inactive),
Cc1nnc2sc(-c3ccco3)nn12,4.72% (inactive),
COC(=O)c1c(NC(=O)CSc2nncs2)sc2c1CCCCC2,,6.31 µM (active)
COCCn1c(C)cc(C(=O)CSc2ncnc3sc4c(c23)CCC4)c1C,8.37% (inactive),
COc1ccc(N2CCN(C(=O)CSc3ncnc4c3cnn4-c3ccc(OC)cc3)CC2)cc1,-2.74% (inactive),
Cc1cccc(-n2nc3c(c2NC(=O)c2ccc(Br)o2)CSC3)c1C,-9.63% (inactive),
COc1ccc(-c2nn3c(-c4ccccc4)nnc3s2)cc1OC,,3.16 µM (active)
COC(=O)c1ccc(Oc2nc(Nc3ccc(F)cc3)nc(N3CCCC3)n2)cc1,,3.16 µM (active)
CCOC(=O)C1CCN(C(=O)c2oc3ccc(S(=O)(=O)N4CCCCCC4)cc3c2C)CC1,-4.03% (inactive),
COC(=O)[C@@]1(C)C=C[C@@H](Cc2ccccc2)N1C(C)=O,-7.17% (inactive),
COc1ccccc1N1CCN(C[C@@H]2CN3C(=O)N(C)c4ccccc4C3=N2)CC1,-8.31% (inactive),
Oc1c(C(c2cccs2)N2CCN(c3ccc(F)cc3)CC2)sc2ncnn12 (centres undefined),10.8% (inactive),
Cc1nc2nc(SCC(=O)NCc3ccco3)nn2c(C)c1Cc1ccccc1,-8.05% (inactive),
COCCn1c(=O)c(CCc2ccccc2)nc2cncnc21,5.96% (inactive),
CC(=O)Nc1ccc(-c2nn3c(C)nnc3s2)cc1C,16.3% (inactive),
COc1ccc(-c2nc(-c3ccccc3)no2)c(OC)c1,-11.5% (inactive),
CC(NC(=O)Nc1ccccc1)c1ccccc1 (centres undefined),-3.64% (inactive),
COC(=O)Nc1nc2ccc(Sc3ccccc3)cc2[nH]1,,2.51 µM (active)
Fc1ccc(-c2ccc(-c3nn4c(-c5ccco5)nnc4s3)o2)cc1,27.6% (inactive),
